High-throughput results: PubChem, Center for Chemical Genomics, University of Michigan
Dicer processing: human Dicer pre-microRNA cleavage inhibition; Q9UPY3; cat-ELCCA pre-miR-21 Dicer processing, chemiluminescence; hits give high values; z-score at 25 µM; 47,000 compounds, 6% hits; AID 1347074; in the data active = z-score above about 3, passing the limit was not always enough;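 note: plate controls were vehicle for no effect and no enzyme for full effect; higher signal means more uncleaved substrate so more Dicer inhibition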
Target sequence (Q9UPY3 whole entry, looked up): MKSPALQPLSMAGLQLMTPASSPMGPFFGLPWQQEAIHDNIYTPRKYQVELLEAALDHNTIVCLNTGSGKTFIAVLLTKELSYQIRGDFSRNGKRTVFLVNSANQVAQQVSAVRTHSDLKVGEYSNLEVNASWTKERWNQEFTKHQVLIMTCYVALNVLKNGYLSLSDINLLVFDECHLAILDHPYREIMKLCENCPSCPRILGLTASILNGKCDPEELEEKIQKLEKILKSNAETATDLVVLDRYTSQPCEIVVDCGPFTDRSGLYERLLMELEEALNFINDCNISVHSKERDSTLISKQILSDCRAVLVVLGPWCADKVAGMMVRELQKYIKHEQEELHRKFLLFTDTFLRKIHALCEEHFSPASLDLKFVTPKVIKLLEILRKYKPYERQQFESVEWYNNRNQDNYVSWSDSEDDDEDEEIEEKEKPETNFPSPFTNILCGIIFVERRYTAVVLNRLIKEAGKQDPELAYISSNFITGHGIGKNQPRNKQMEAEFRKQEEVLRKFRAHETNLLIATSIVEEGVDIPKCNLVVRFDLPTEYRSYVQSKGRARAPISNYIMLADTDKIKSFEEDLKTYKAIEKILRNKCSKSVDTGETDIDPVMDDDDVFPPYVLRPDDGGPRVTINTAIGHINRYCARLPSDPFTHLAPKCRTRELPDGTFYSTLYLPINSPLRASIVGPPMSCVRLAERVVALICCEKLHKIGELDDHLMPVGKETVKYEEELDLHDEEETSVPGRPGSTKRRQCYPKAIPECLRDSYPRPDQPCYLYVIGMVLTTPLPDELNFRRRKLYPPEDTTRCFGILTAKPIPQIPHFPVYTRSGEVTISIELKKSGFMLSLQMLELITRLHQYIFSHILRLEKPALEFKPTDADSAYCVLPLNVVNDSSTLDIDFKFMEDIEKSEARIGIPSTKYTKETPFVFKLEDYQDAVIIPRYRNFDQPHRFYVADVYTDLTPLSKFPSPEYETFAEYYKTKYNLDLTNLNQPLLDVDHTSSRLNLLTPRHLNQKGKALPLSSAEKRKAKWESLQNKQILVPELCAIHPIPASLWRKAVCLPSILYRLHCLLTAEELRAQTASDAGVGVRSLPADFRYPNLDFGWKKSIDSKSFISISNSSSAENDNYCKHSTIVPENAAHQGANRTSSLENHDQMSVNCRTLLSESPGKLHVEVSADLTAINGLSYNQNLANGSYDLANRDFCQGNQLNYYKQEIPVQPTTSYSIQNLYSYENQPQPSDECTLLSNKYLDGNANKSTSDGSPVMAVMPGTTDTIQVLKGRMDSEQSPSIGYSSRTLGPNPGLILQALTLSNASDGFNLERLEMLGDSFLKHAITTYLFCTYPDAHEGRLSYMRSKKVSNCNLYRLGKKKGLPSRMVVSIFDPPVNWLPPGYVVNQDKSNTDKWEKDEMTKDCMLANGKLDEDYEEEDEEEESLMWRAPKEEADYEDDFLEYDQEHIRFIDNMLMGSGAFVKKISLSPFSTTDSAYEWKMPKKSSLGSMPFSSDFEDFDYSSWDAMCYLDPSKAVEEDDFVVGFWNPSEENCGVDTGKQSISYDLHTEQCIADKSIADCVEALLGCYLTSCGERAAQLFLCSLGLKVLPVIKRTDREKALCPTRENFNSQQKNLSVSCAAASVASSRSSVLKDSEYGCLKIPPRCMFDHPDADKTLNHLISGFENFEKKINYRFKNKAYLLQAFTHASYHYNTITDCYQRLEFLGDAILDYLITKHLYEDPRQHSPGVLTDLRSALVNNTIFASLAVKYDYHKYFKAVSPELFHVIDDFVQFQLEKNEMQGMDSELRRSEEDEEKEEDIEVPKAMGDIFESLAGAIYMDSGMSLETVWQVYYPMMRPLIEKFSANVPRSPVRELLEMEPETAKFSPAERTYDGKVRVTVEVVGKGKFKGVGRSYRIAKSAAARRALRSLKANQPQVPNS
Starred values were filed as active, the others as inactive; ! = not confirmed by another sample. This excerpt belongs to a sample that is enriched for hits.

SMILES | Dicer processing
COc1nc(-c2ccc(C)cc2)ccc1-c1noc(C(C)C)n1 | -0.32
CN1CCN(C2=Nc3cc(Cl)ccc3Nc3ccccc32)CC1 | 20
CCOC(=O)c1c(NC(=O)Nc2cccc(Cl)c2)sc2c1C(C(=O)OCC)CC2 (stereo not drawn) | -2.8
CC(=O)NCc1ccc(S(=O)(=O)NN)cc1 | -7.5
FC(F)(F)c1ccc(-c2nnc(-c3ccc4nccnc4c3)o2)cc1 | -0.74
S=C(N/N=C/c1[nH]ncc1Br)Nc1ccccc1 | 4.2*
CCN(CC)CCSc1nc(O)c(C)c(=O)[nH]1 | 2.9
O=C(O)c1ccc(N2C(=O)CCC2=O)cc1 | 4.8*
COc1cc(S(=O)(=O)N2CCN(Cc3ccc4c(c3)OCO4)CC2)ccc1Cl | 1.2
CC(=O)OC[C@H]1O[C@@H](OC(C)=O)[C@H](N2C(=O)c3ccccc3C2=O)[C@@H](OC(C)=O)[C@@H]1OC(C)=O | -0.02
CSC(=S)Nc1ccc(F)cc1F | 0.63
NC(N)=N/N=C/c1ccc(Cl)cc1Cl | 4.5*!
Cc1cc(S(=O)(=O)Nc2cccc(F)c2)c(C)c(S(=O)(=O)c2ccccc2)c1 | 1.8
CCOC(=O)C1=C(C)Nc2nc3ccccc3n2C1c1sccc1C (stereo not drawn) | -0.78
Clc1ccc2sc(Sc3ccccc3)nc2c1 | -0.68
COc1cc(C)nc(-n2nc(C)cc2OC)n1 | 0.16
CC(C)(C)C1=NN2C(=N)CC(=O)N=C2S1 | -1.5
CC1C/C(=N\Nc2ccc(I)cc2)c2cc(Cl)ccc2S1(=O)=O (stereo not drawn) | 4*
NC(=S)N=Nc1c(O)[nH]c2ccc(Br)cc12 | 1.4
Cc1cc(C)n2c(SC3CCCCC3NS(=O)(=O)c3ccc(Cl)cc3)nnc2n1 (stereo not drawn) | 3.6*
CCC(=O)N1c2ccccc2NC2=C(C(=O)CC(C)(C)C2)C1CC1CC=C(C)C1(C)C (stereo not drawn) | -0.46
COc1cccc(NC(=S)NNC(=O)c2ccc(N(C)C)cc2)c1 | 1.6
Cc1onc(-c2ccccc2)c1-c1csc(N/N=C/c2ccccc2)n1 | 4*
COC(=O)c1nc2c(C)cccn2c1F | 3.1*
COc1ccc(-c2cc(OC(=O)c3cccs3)c3c(C)oc(C)c3c(=O)c2)cc1 | 4.3*
SMILES | Dicer processing
CSC1=NC=C(C#N)C2=NC(C)(c3ccc(Br)cc3)NN12 (stereo not drawn) | 0.81
CCOC(=O)N1CCN(CC(O)COCc2ccc3c(c2)OCO3)CC1 (stereo not drawn) | 3.2*
CCOC(=O)c1c(NC(=O)CCC(=O)OC)sc2c1CCCC2 | -1.2
CCOc1ccc(N2CCCCn3c2nc2c3c(=O)n(CC(C)C)c(=O)n2C)cc1 | -1.6
COc1nc2c(c(-c3ccc(Cl)cc3Cl)c1C#N)Cc1ccccc1-2 | -0.49
Cc1cc(C)c2c(N)c(C(=O)NN)sc2n1 | -1.3
CCOC(=O)c1c(C)nsc1NC(=O)Oc1ccccc1 | 0.25
O=C(CC1(O)C(=O)Nc2ccccc21)c1cc2ccccc2o1 (stereo not drawn) | 2.5
CC1CCN(Cc2c(O)ccc3c2oc(=O)c2ccccc23)CC1 | 3.5*
Nc1ccc(C(=O)c2ccccc2C(=O)O)cc1[N+](=O)[O-] | -0.36
Cc1ccc2cc(NC(=O)c3nccnc3C(=O)O)ccc2n1 | -0.64
Nc1ncnc2sc3c(c12)CCCC3 | -0.7
O=C(CN1CCCCC1)N1c2ccccc2CCc2ccccc21 | 1.3
CC1CCC2C(=O)N(c3ccc(C(=O)OC(C)C(=O)c4ccccc4)cc3)C(=O)C2C1 (stereo not drawn) | 3.1*
N#Cc1cnc(N(Cc2ccccc2)Cc2ccccc2)nc1N | 0.67
CCNc1cc(N(C)C)nc(Oc2ccc(OCCOc3ccccc3C)nn2)n1 | 0.6
Fc1ccccc1CN1CCN(Cc2c[nH]c3ccccc23)CC1 | 3.7*
O=C(CC1(O)C(=O)N(Cc2ccccc2)c2ccc(Br)cc21)c1ccc2c(c1)OCO2 (stereo not drawn) | 2.8
CC1=C(C(=O)OCCOC(C)C)C(c2ccc(C)o2)C2=C(CCCC2=O)N1 (stereo not drawn) | -0.28
CC(C)CNC(=S)NCc1ccco1 | -0.57
O=C1C(=O)N(Cc2cccnc2)C(c2ccccc2F)/C1=C(\O)c1ccc(F)cc1 (stereo not drawn) | 1.1
NC(=O)CCS(=O)(=O)CCC(N)=O | -0.79
CCCNC(=O)CCSc1nc(-c2ccco2)cc(C(F)(F)F)n1 | 1.5
CC(C)C(=O)N(c1ccc2oc(=O)sc2c1)S(=O)(=O)c1ccc(Cl)cc1 | 25
Cc1cccc2c1N[C@H](c1ccc(C(=O)O)cc1)C1CC=CC21 (stereo partly drawn) | 0.98
SMILES | Dicer processing
COc1ccc(C2C(C#N)=C3N=C(N)c4ccccc4N3C3=C2C(=O)CC(C)(C)C3)cc1 (stereo not drawn) | -1.2
Cc1cc(C)c2c(N)c(C(=O)NCc3ccco3)sc2n1 | -1.8
CN(C)c1ncnc2c1C(c1ccc(Br)cc1)c1c(ncnc1N(C)C)O2 | 5*
O=C1CN(c2ccc(OC(F)(F)F)cc2)C(=O)CN1CC1CC1 | 2.2
Cc1c(C(=O)O)c2cc(NS(=O)(=O)c3cccs3)ccc2n1S(=O)(=O)c1cccs1 | 7.5*
Cc1nc(C)c(-c2csc(Nc3ccc(O)cc3C)n2)s1 | 1.1
Nc1ccc(-c2nc3cc(N)c(Cl)cc3[nH]2)cc1 | 7.8
COC(=O)c1c(NC(=O)c2c(C)cc(C)cc2C)sc2c1C(C(=O)OC)CC2 (stereo not drawn) | 1.1
Nc1ccccc1SCC(O)COc1cccc(C(F)(F)F)n1 (stereo not drawn) | 2.7
O=C1CC(c2ccc3c(c2)OCO3)c2c(n[nH]c2-c2ccc(Cl)cc2)N1 (stereo not drawn) | 0.01
CCOC(=O)c1cc(C(C)(C)C)n(CCSC)c1C | 42
Nc1nc(-c2cccc3ccccc23)cs1 | 0.36
O=C(c1ccccc1)N1CCN(C2=NS(=O)(=O)c3ccccc32)CC1 | 7
C=CCN(CC=C)CC(O)Cn1c(C)c(C)c2ccccc21 (stereo not drawn) | 2.3
Nc1n[nH]c(=O)c2cc(-c3ccc(Cl)cc3)[nH]c(=O)c12 | -0.77
C=C(C)Cn1c(CO)nc2ccccc21 | 1.5
Cn1nc(-c2ccc(-c3ccn(C(=O)c4cccc(C(F)(F)F)c4)n3)s2)cc1C(F)(F)F | -1.6
Cn1nc(-c2ccccc2)cc1NC(=O)Nc1ccc(C(C)(C)C)cc1 | 1
CSc1ccc(-c2ncnn2-c2cccc(Cl)c2)cc1 | 0.28
COC(=O)c1cnc(N2CCSCC2)nc1C(F)(F)F | 0.38
CC(=C\c1ccc(Cl)cc1)/C(C)=N/O | 0.12
COc1ccc(NC(=O)C(C)Oc2ccc(Oc3ccc(C(F)(F)F)cc3)cc2)cc1 (stereo not drawn) | 0.25
O=C(c1sc2ccccc2c1Cl)N1CCOCC1 | 0.17
O=C(CCn1nnc(-c2cccc(Cl)c2Cl)n1)N/N=C/c1ccccc1Cl | 3.2*
CN1C(=O)C(O)(CC(=O)c2ccc(C3CCCCC3)cc2)c2ccccc21 (stereo not drawn) | 0.77
SMILES | Dicer processing
O=C1c2cccc3c(N4CCOCC4)ccc(c23)C(=O)N1c1cc(Cl)ccc1O | 8.3*
O=C(Oc1cccc2cccnc12)c1ccco1 | -2.4
CCOC(=O)c1c(NC(=O)C2C3C=CC(CC3)C2C(=O)O)sc2c1CC(C)CC2 (stereo not drawn) | 2.8
CC(C)C(=O)N1c2ccccc2NC2=C(C(=O)CC(C)(C)C2)C1c1cccc(Cl)c1 (stereo not drawn) | 1.5
Cc1c(NC(=O)C2CC2)c(=O)n(-c2ccccc2)n1C | 2.6
O=C(CCc1ccccc1)NC1CCSC1=O (stereo not drawn) | 0.1
